Bioassay records: PubChem BioAssay, The Scripps Research Institute Molecular Screening Center
Compounds with a hit are over-represented: about 1.1% of the library has one in this group of screens.
MOR-DOR inv ag = inverse agonist of human OPRM1-OPRD1 heterodimerization. cell-based MOR-DOR heterodimer luminescence, inverse agonism. P35372+P41143. AID 504357. inhibition, % at 9.3 µM. 340,000 compounds, 0.21% hits; in the data active = inhibition above about 22%, passing the limit was not always enough
HTR5A ag = counter-screen for OPRM1-OPRD1 agonists: human HTR5A agonism; P47898; HTR5A agonist assay, luminescence, cell-based; activation, % at 9.3 µM; 340,000 compounds, 0.61% hits; in the data active = activation mostly above about 9.5%, no sharp cut-off; inactive = mostly below about 7.6%
Target sequence (P47898 whole entry, looked up): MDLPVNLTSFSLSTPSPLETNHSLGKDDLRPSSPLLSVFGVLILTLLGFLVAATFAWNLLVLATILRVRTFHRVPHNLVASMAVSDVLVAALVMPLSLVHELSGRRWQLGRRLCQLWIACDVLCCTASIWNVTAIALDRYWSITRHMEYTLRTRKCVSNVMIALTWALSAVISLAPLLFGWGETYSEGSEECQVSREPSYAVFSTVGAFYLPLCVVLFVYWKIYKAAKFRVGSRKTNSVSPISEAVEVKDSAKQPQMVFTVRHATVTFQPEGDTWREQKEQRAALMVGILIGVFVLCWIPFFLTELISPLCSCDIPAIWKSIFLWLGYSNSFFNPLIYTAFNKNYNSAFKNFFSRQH
MOR-DOR ag = agonists of human mu-delta opioid receptor heterodimerization; activation, % at 9.3 µM; P35372+P41143; cells, OPRM1-OPRD1 heterodimerization, luminescence; 340,000 compounds, 0.3% hits; in the data active = activation above about 18%
HTR5A inv ag = inverse agonist of human HTR5A in OPRM1-OPRD1 counter-screen; 340,000 compounds, 0.083% hits; P47898; HTR5A cell line, luminescence, inverse agonism; AID 504634; inhibition, % at 9.3 µM; in the data active = inhibition mostly above about 23%, no sharp cut-off; inactive = mostly below about 18%
MOR-DOR inv conf = OPRM1-OPRD1 heterodimer inverse agonism, confirmation. AID 504900. shares compounds with MOR-DOR inv ag. 580 compounds, 20% hits. cells expressing OPRM1/OPRD1 heterodimer, luminescence. inhibition, % at 9.3 µM; in the data active = inhibition above about 32%
HTR5A inv ctr2 = counter-screen for OPRM1-OPRD1 inverse agonists: human HTR5A inverse agonism; shares compounds with MOR-DOR inv ag; HTR5A-expressing cells, luminescence; inhibition, % at 9.3 µM; 580 tested, under 10 active; AID 504914; call rule not given here
Each line names hits and unclear results; the compound was inactive in the other large screens (follow-up assays come after a bar, where shown).

COc1ccc(S(=O)(=O)N=Nc2c(O)[nH]c3ccccc23)cc1	MOR-DOR inv ag 45 | MOR-DOR inv conf inactive | HTR5A inv ctr2 inactive
COc1ccc(C)cc1NC(=O)CN1CCN(S(=O)(=O)c2ccc(Cl)cc2)CC1	none
COC(=O)c1ccc(NC(=S)NC(=O)c2cccnc2)cc1	MOR-DOR inv ag 28.2 | MOR-DOR inv conf inactive | HTR5A inv ctr2 inactive
O=C(COC(=O)c1cnccn1)c1ccc(Cl)c([N+](=O)[O-])c1	MOR-DOR inv ag 81.5 | MOR-DOR inv conf inactive | HTR5A inv ctr2 inactive
CC1CCN(CCCNC(=O)c2cc3c(s2)-c2ccccc2OC3)CC1	none
COc1ccc(/C=C(/NC(=O)c2ccco2)C(=O)NCCc2ccccc2)cc1	none
CCOC(=O)C1(CCOC)CCN(Cc2cccc(OCc3ccccc3)c2)CC1	none
COc1ccccc1NC(=O)CCC(=O)OCC(=O)c1ccc(C)c([N+](=O)[O-])c1	MOR-DOR inv ag 53 | MOR-DOR inv conf inactive | HTR5A inv ctr2 inactive
CC(C)c1ccc(NC2CCCN(C(=O)CCN3Cc4ccccc4C3=O)C2)cc1 (centres undefined)	none
O=C(CCOc1ccccc1)OCC(=O)c1cc2ccccc2o1	MOR-DOR inv ag 37.0 | MOR-DOR inv conf inactive | HTR5A inv ctr2 inactive
Cc1nonc1C(=O)N/N=C/c1ccncc1	none
COC(=O)c1ccc(C)c(NS(=O)(=O)c2cn(C)nc2C)c1	none
O=C(COC(=O)CCOc1ccccc1)NCCc1ccccc1	none
C=CCn1c(N)c(C(=O)OCCC)c2nc3ccccc3nc21	MOR-DOR inv ag 49 | MOR-DOR inv conf inactive | HTR5A inv ctr2 inactive
O=C(Nc1ccccc1)/C(=C/c1cccc(Br)c1)NC(=O)c1ccco1	none
O=C(CNc1ccc(F)cc1)c1ccccc1	MOR-DOR inv ag 37.0 | MOR-DOR inv conf inactive | HTR5A inv ctr2 inactive
CN(C)C(=O)CSc1n[nH]c(=O)n1CCc1ccccc1	MOR-DOR inv ag 38.2 | MOR-DOR inv conf inactive | HTR5A inv ctr2 inactive
O=C1NC[C@H](Cc2ccccc2)N(CC2CCN(CCc3ccc(-c4ccccc4)cc3)CC2)C1=O	none
O=C(CNC(=O)c1ccco1)OCC(=O)c1ccc(Cl)cc1Cl	MOR-DOR inv ag 44.0 | MOR-DOR inv conf inactive | HTR5A inv ctr2 inactive
O=C(OCC(=O)c1ccc(Cl)cc1Cl)c1cnccn1	MOR-DOR inv ag 40.5 | MOR-DOR inv conf inactive | HTR5A inv ctr2 inactive
OC1=C(O)c2nc3ccccc3nc21	MOR-DOR inv ag 83.9 | MOR-DOR inv conf 73.2 | HTR5A inv ctr2 inactive
COC(=O)c1ccc(NC(=O)[C@H](C)NC(N)=O)cc1	none
CC(C)c1ccc(O)c(NC(=S)NC(=O)c2cccnc2)c1	MOR-DOR inv ag 42.7 | MOR-DOR inv conf 32.1 | HTR5A inv ctr2 inactive
COc1ccc(S(=O)(=O)N2CCOCC2)cc1NC(=O)c1ccc(=O)[nH]c1	none
CC(=O)Nc1ccc(Br)cc1C(=O)C(=O)O	MOR-DOR inv ag 36 | MOR-DOR inv conf inactive | HTR5A inv ctr2 inactive
CCc1ccc(NS(=O)(=O)c2ccc(C)c(C(=O)N3CCOCC3)c2)cc1	none
COc1ccc(C(=O)NCCc2c[nH]c3ccc(OC)cc23)cc1	none
CC(=O)N1CCSc2ccc(S(=O)(=O)Nc3cccc(C)c3)cc21	none
Cc1ccc(C(=O)COC(=O)CCC(=O)Nc2cccc(Cl)c2)cc1[N+](=O)[O-]	MOR-DOR inv ag 52 | MOR-DOR inv conf 32 | HTR5A inv ctr2 inactive
Cc1ccc(S(=O)(=O)N2CCN(CCOc3c(Cl)cccc3Cl)CC2)cc1C	none
CCCc1cc(=O)[nH]c(-n2[nH]c3c(c2=O)CCCC3)n1	MOR-DOR inv ag 33 | MOR-DOR inv conf inactive | HTR5A inv ctr2 inactive
CC(C)(C)c1ccc(NNC(=O)C2CCC2)cc1	MOR-DOR inv ag 34.4 | MOR-DOR inv conf inactive | HTR5A inv ctr2 inactive
O=[N+]([O-])c1ccc(S(=O)(=O)N/N=C/c2ccc3c(c2)OCO3)cc1	none
Cc1ccc(S(=O)(=O)N=Nc2c(O)[nH]c3ccccc23)cc1C	MOR-DOR inv ag 47 | MOR-DOR inv conf inactive | HTR5A inv ctr2 inactive
CCC1CCCCN1CCCNC(=O)CSc1nc2nc(C)c(Cc3ccc(C)cc3)c(C)n2n1 (centres undefined)	none
CCOc1ccccc1NC(=O)CN(c1ccc(Cl)cc1)S(C)(=O)=O	none
Cc1cc(C)nc(-n2nc(C)c(C3(O)C(=O)Nc4ccc(F)cc43)c2N)n1 (centres undefined)	MOR-DOR inv ag 62 | MOR-DOR inv conf 53 | HTR5A inv ctr2 inactive
COc1ccc(N2COC3c4cccc5cccc(c45)C32)cc1 (centres undefined)	MOR-DOR inv ag 49.8 | MOR-DOR inv conf inactive | HTR5A inv ctr2 inactive
